Measurements taken from PubChem BioAssay (NCATS).
Inconclusive results are not listed. Active and inactive are the calls of the source. Calls come from the whole dose curve; as a rule, active = well fitted inhibition curve with a large enough effect; inconclusive = small, poorly fitted or top-dose-only effect; inactive = flat fitted curve, though single readings scatter.

Target: Ubiquitin carboxyl-terminal hydrolase 1 (Homo sapiens) (UniProt O94782)
Assay: Inhibitors of USP1/UAF1: Pilot qHTS (AID 504865); note: nearly all actives have a fitted effect of over 35% in size;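 for activity change, negative = inhibition: rhodamine fluorescence freed from ubiquitin-rhodamine substrate followed over time; top concentration of the series differs between compounds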
Conditions: purified USP1/UAF1, Ub-rhodamine cleavage fluorescence; series mostly up to 114 µM; activity change, negative = inhibition: at the top concentration
How it was run: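 Deubiquitinase activity followed as kinetic rhodamine fluorescence release from 150 nM Ub-Rho. 1 nM USP1/UAF1 with compound, after 15 min room-temperature preincubation, in HEPES pH 7.8 buffer containing TCEP, EDTA, BSA and Tween-20.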
% is set by controls: 0 for no effect and ±100 for the full control effect; potency is the fitted concentration of half-maximal effect.

Chain of Ubiquitin carboxyl-terminal hydrolase 1 (Homo sapiens) (O94782 whole entry, looked up): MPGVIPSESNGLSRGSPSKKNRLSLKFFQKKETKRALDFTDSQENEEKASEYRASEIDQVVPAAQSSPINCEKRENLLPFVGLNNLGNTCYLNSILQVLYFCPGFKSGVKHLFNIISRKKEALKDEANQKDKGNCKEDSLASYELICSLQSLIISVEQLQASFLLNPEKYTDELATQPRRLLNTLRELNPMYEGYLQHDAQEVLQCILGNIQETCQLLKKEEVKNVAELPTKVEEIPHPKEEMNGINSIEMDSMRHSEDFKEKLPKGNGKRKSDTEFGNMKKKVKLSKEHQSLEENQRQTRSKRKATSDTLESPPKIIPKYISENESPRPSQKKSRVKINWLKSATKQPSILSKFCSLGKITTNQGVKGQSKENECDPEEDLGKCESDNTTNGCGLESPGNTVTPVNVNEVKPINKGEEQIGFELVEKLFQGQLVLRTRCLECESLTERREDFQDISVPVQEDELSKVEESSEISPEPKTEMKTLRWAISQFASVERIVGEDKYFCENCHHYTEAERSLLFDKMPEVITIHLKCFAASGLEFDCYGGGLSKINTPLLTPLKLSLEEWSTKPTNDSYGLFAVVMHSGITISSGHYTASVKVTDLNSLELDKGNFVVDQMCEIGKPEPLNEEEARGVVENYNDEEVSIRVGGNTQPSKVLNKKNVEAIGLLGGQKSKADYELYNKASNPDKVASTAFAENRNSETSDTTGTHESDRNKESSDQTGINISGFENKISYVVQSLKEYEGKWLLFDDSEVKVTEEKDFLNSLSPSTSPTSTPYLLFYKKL

**Q.** With `CO[C@H]1C[C@@H]2CC[C@@H](C)[C@@](O)(O2)C(=O)C(=O)N2CCCC[C@H]2C(=O)O[C@H]([C@H](C)C[C@@H]2CC[C@@H](OC(=O)C(C)(CO)CO)[C@H](OC)C2)CC(=O)[C@H](C)/C=C(\C)[C@@H](O)[C@@H](OC)C(=O)[C@H](C)C[C@H](C)/C=C/C=C/C=C/1C` as the compound, how does the “activity change, negative = inhibition” value read?
**A.** -3.32% (inactive)

**Q.** For `O=[n+]1ccn([O-])c2ccccc21`, which “activity change, negative = inhibition” value is on record?
**A.** -6.96% (inactive)

**Q.** For `COc1cc2c(cc1OC)[C@@H](Cc1cc(OC)c(OC)c(OC)c1)[N+](C)(CCCOC(=O)CC/C=C/CCC(=O)OCCC[N+]1(C)CCc3cc(OC)c(OC)cc3[C@H]1Cc1cc(OC)c(OC)c(OC)c1)CC2` (stereo not given in full), which “activity change, negative = inhibition” value is on record?
**A.** -6.61% (inactive)

**Q.** For `FC(F)OC(Cl)C(F)(F)F` (stereo not given), which “activity change, negative = inhibition” value is on record?
**A.** -4.77% (inactive)

**Q.** How did the “activity change, negative = inhibition” value turn out when `O=C(O)CCC/C=C\C[C@@H]1[C@@H](/C=C/[C@@H](O)COc2cccc(Cl)c2)[C@H](O)C[C@@H]1O` was run?
**A.** -0.0641% (inactive)

**Q.** With `CCN(CC)CCOc1ccc2nc(N(C)C)sc2c1` as the compound, how does the “activity change, negative = inhibition” value read?
**A.** -0.59% (inactive)

**Q.** Which “activity change, negative = inhibition” value does the source give for `COc1ccccc1N1CCN(CCCC(=O)c2ccc(F)cc2)CC1` here?
**A.** -5.3% (inactive)

**Q.** For `CCOC(=O)[C@@H](N)CS`, which “activity change, negative = inhibition” value is on record?
**A.** 3.9% (inactive)

**Q.** With `CCOc1ccc(NC(=S)Nc2ccc(OCC)cc2)cc1` as the compound, how does the “activity change, negative = inhibition” value read?
**A.** -6.82% (inactive)

**Q.** Which “activity change, negative = inhibition” value does the source give for `CCN(CC)C(=O)c1cccnc1` here?
**A.** -4.35% (inactive)

**Q.** With `[O]=[Bi][O]C(=O)[O][Bi]=[O]` as the compound, how does the “activity change, negative = inhibition” value read?
**A.** -6.83% (inactive)

**Q.** For `N=C(N)c1ccc(/C=C/c2ccc(C(=N)N)cc2O)cc1`, which “activity change, negative = inhibition” value is on record?
**A.** -11% (inactive)

**Q.** How did the “activity change, negative = inhibition” value turn out when `NC(=O)[C@@H]1CCCN1C(=O)[C@H](Cc1cnc[nH]1)NC(=O)[C@@H]1CCC(=O)N1` was run?
**A.** -4.57% (inactive)

**Q.** `NC(=S)N=Nc1ccc(NN=C(N)N)cc1` was tested. Which Potency did it give?
**A.** 44.7 µM (active)

**Q.** With `CCSc1ccc2c(c1)N(CCCN1CCN(C)CC1)c1ccccc1S2` as the compound, how does the “activity change, negative = inhibition” value read?
**A.** 4.17% [at 54.9 µM] (inactive)

**Q.** `O=S(=O)(O)CCCS(=O)(=O)O` was tested. Which “activity change, negative = inhibition” value did it give?
**A.** -6.69% (inactive)

**Q.** How did the “activity change, negative = inhibition” value turn out when `CC(=O)Nc1c(I)c(C(=O)O)c(I)c(N(C)C(C)=O)c1I` was run?
**A.** -10.7% (inactive)

**Q.** Which “activity change, negative = inhibition” value does the source give for `CC(C)[C@H](N)C(=O)OCC(CO)OCn1cnc2c(=O)[nH]c(N)nc21` (stereo not given in full) here?
**A.** -0.11% (inactive)

**Q.** Which “activity change, negative = inhibition” value does the source give for `NCC(O)CC(=O)O` (stereo not given) here?
**A.** -7.98% (inactive)

**Q.** For `CN1CCCC(CN2c3ccccc3Sc3ccccc32)C1` (stereo not given), which “activity change, negative = inhibition” value is on record?
**A.** -3.09% (inactive)

**Q.** How did the “activity change, negative = inhibition” value turn out when `CC(=O)[O][Al][O]C(C)=O` was run?
**A.** -1.8% (inactive)

**Q.** For `NC(=O)C1c2ccccc2CCc2ccccc21`, which “activity change, negative = inhibition” value is on record?
**A.** -6.59% (inactive)

**Q.** For `O=C(O)[C@H]1C(=CCO)O[C@H]2CC(=O)N12`, which “activity change, negative = inhibition” value is on record?
**A.** -2.82% (inactive)

**Q.** Which “activity change, negative = inhibition” value does the source give for `CN1C(=O)C[C@@H](C(=O)N[C@@H](Cc2cnc[nH]2)C(=O)N2CCC[C@H]2C(N)=O)NC1=O` here?
**A.** -3.31% (inactive)

**Q.** How did the “activity change, negative = inhibition” value turn out when `CC(C)c1nc(N(C)S(C)(=O)=O)nc(-c2ccc(F)cc2)c1/C=C/C(O)CC(O)CC(=O)O` (stereo not given) was run?
**A.** -7.21% (inactive)

**Q.** How did the “activity change, negative = inhibition” value turn out when `FC(F)(F)C(F)(F)C(F)(F)C(F)(F)C(F)(F)F` was run?
**A.** 4.19% (inactive)

**Q.** For `OCC1(CO)COC(C(Cl)(Cl)Cl)OC1`, which “activity change, negative = inhibition” value is on record?
**A.** -7.45% (inactive)

**Q.** `CN1c2c(nc(N)[nH]c2=O)NCC1CNc1ccc(C(=O)NC(CCC(=O)O)C(=O)O)cc1` (stereo not given) was tested. Which “activity change, negative = inhibition” value did it give?
**A.** -7.34% (inactive)

**Q.** `CN(C)CCCSc1ccccc1NC(=O)/C=C/c1ccccc1` was tested. Which “activity change, negative = inhibition” value did it give?
**A.** -6.82% (inactive)

**Q.** With `CC(=O)N[C@@H]1C(O[C@H]2O[C@H](C(=O)O)C(O)[C@H](O)[C@H]2O)[C@H](O)[C@@H](CO)O[C@H]1O[C@@H]1C(C(=O)O)O[C@@H](O[C@H]2[C@H](O)[C@@H](CO)OC(O)[C@@H]2NC(C)=O)[C@H](O)[C@H]1O` (stereo not given in full) as the compound, how does the “activity change, negative = inhibition” value read?
**A.** 1.36% (inactive)

**Q.** For `CC(=O)[C@H]1CC[C@H]2[C@@H]3C=CC4=CC(=O)CC[C@@]4(C)[C@H]3CC[C@]12C`, which “activity change, negative = inhibition” value is on record?
**A.** -8.33% [at 54.9 µM] (inactive)

**Q.** How did the “activity change, negative = inhibition” value turn out when `CC(CCc1ccc(O)cc1)NCC(O)c1ccc(O)cc1` (stereo not given) was run?
**A.** -3.83% (inactive)

**Q.** For `CC(C)=CCC/C(C)=C/CC/C(C)=C/CC/C=C(\C)CC/C=C(\C)CCC=C(C)C`, which “activity change, negative = inhibition” value is on record?
**A.** 1.28% (inactive)

**Q.** Which “activity change, negative = inhibition” value does the source give for `CCN(CC)CCC(=O)N1c2ccccc2Sc2ccc(C(F)(F)F)cc21` here?
**A.** -8.68% (inactive)

**Q.** With `Cn1cc(NC(=O)c2cc(NC(=O)c3cc(NC=O)cn3C)cn2C)cc1C(=O)NCCC(=N)N` as the compound, how does the “activity change, negative = inhibition” value read?
**A.** -10.5% (inactive)
